# Experimental data published in PubChem BioAssay (NCI).
# This is part of a sample that, as a whole, favours compounds with a hit. Of some 83,000 tested, about 20% had one in any assay.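 Negative percent growth values reflect cell death: -40 means 40% of the cells present at the start died, and -100 means all died.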 Values without a mark were called inactive. Calls of active or inactive are those of the source. Rule for the calls: active = growth percent below 10; inactive = the rest.
# Legend:
# Assay in all cases: NCI-60 one-dose screen, 48 h (100 = growth as untreated, 0 = no growth, -100 = all killed)
# Conditions in all cases: 10 µM
# [1] = tested on: DU-145 prostate
# [2] = tested on: K-562 leukemia
# [3] = tested on: MALME-3M melanoma
# [4] = tested on: MDA-MB-231 breast
# [5] = tested on: RXF 393 renal
# [6] = tested on: SF-268 CNS
# [7] = tested on: SF-539 CNS
# [8] = tested on: UACC-257 melanoma
# [9] = tested on: M14 melanoma
# [10] = tested on: SF-295 CNS
SMILES,growth [1],growth [2],growth [3],growth [4],growth [5],growth [6],growth [7],growth [8],growth [9],growth [10]
CC1NC(=O)NC1CCCCCC(=O)O (configuration not stated),108%,125%,106%,91.4%,105%,96.5%,105%,86.6%,95%,–
c1ccc(CN2COc3c(ccc4c3OCN(Cc3ccccc3)C4)C2)cc1,25.3%,3.62% (active),28.4%,1.06% (active),–,15.1%,-21.5% (active),12.1%,-0.269% (active),0.773% (active)
CC(C)CCCC(=O)O,111%,135%,98.5%,123%,93%,106%,98.5%,117%,119%,–
CCCC[P+](c1ccccc1)(c1ccccc1)c1ccccc1,62.5%,24.4%,41%,84.3%,102%,67.2%,64.5%,17%,54.9%,–
CCCCCCCCCCC1CO1 (configuration not stated),108%,102%,103%,111%,103%,106%,105%,96.4%,108%,–
COc1ccccc1N1CCN(C(=S)Nc2ccccc2)CC1,100%,81.8%,97.3%,101%,100%,99.3%,106%,–,100%,–
NCCCN,107%,103%,95.5%,106%,115%,103%,102%,–,112%,–
CC(C)(O)C#CC#CC(C)(C)O,113%,93.6%,107%,105%,–,106%,93.8%,94.4%,107%,95.1%
COC(=O)CCCCC1=CCC2C(=O)C=C(O)C2C1 (configuration not stated),104%,90.9%,106%,106%,103%,104%,99.8%,–,109%,–
O=C(Cc1ccccc1)Cc1ccccc1,113%,110%,115%,109%,–,103%,101%,93.1%,102%,108%
COc1cc2c3cc1Oc1c(OC)c(OC)cc4c1C(Cc1ccc(O)c(c1)Oc1ccc(cc1)CC3N(C)CC2)N(C)CC4 (configuration not stated),33.4%,0.419% (active),-79.3% (active),-24.1% (active),-14.9% (active),36.2%,-23.5% (active),-62.2% (active),-77.8% (active),–
CN(C)c1nc2c([nH]1)c(=O)n(C)c(=O)n2C,116%,96.5%,101%,107%,–,105%,107%,87.8%,108%,104%
CCCCC(=O)c1ccc(OC)cc1,104%,105%,94%,109%,–,107%,110%,91.2%,99.4%,92%
COc1cc(CN)ccc1O,91.2%,71.7%,79.3%,86.9%,95%,100%,94.9%,94.1%,101%,–
C/C(=N\O)C1(O)CCCCC1,100%,106%,114%,94.7%,–,82.7%,99.2%,98.3%,110%,110%
C#CC(C)(O)c1ccc(Cl)cc1 (configuration not stated),112%,91.3%,125%,102%,–,103%,96.3%,101%,98.8%,90.8%

SMILES,growth [1],growth [2],growth [3],growth [4],growth [5],growth [6],growth [7],growth [8],growth [9],growth [10]
C=CCNc1nnc(C)s1,118%,106%,106%,102%,–,119%,99.9%,–,–,115%
Sc1ccc(Nc2c3ccccc3nc3ccccc23)cc1,104%,32%,86%,98%,–,102%,95.5%,68.1%,96.8%,26.5%
CCOC(=O)CCCC(=O)OCC,103%,101%,95.7%,100%,–,96.7%,98.4%,99%,99.2%,101%
Nc1ccc(N=Nc2ccc(O)cc2)c(N)n1,79.3%,39.2%,72%,73.7%,91.6%,73.1%,66.5%,97.9%,70.9%,–
NC(CSC(c1ccccc1)(c1ccccc1)c1ccccc1)C(=O)O (configuration not stated),29.9%,14.5%,51.1%,4.8% (active),3.38% (active),43.3%,10.3%,52.3%,13.6%,–
Cc1ccccc1C1N=C2Oc3ccccc3C=C2C(=O)N1 (configuration not stated),20.4%,24.2%,51.8%,32.5%,-4.6% (active),53.7%,-5.32% (active),56.2%,-24.7% (active),–
Cc1ccc(S(=O)(=O)O)c(C)c1,108%,98.8%,88.4%,116%,117%,114%,101%,108%,101%,–
O=S(=O)(Cc1ccccc1)c1ccccc1,107%,103%,106%,121%,102%,101%,97.7%,107%,104%,–
CC(=O)c1ccc2c(ccc3ccccc32)c1,111%,90.5%,110%,105%,–,104%,97.5%,108%,89.1%,99.3%
CCS(=O)(=O)CCCl,96.8%,93%,93.3%,–,105%,106%,104%,94.5%,94.4%,102%
COc1ccc(-c2cc(-c3cc(-c4ccc(OC)cc4)nc(N)n3)nc(N)n2)cc1,102%,98.9%,91.2%,–,101%,102%,98.1%,99.4%,104%,96.2%
COc1cc2c(cc1OC)[C@H](C(=O)O)[C@@H](c1ccc(OC(C)C)c(OC)c1)N(C)C2=O,114%,99.6%,94.8%,104%,–,116%,94.4%,–,104%,94.5%
Cc1cc(NC(=O)CSCC(=O)O)no1,112%,117%,96.8%,–,103%,114%,96.4%,95.4%,99.6%,94.2%
Clc1ccc(-c2nnc(-c3cccc4ccccc34)o2)cc1,114%,104%,99.8%,–,102%,103%,94.8%,78%,–,110%
CN(C)CCC(=O)c1ccc(O)cc1,104%,104%,108%,–,112%,95.5%,104%,105%,104%,106%
